Assay results reported in PubChem BioAssay (NCATS).
Inconclusive results are not listed. A call without a number means that no potency is given here. Calls of active or inactive are those of the source. The call rests on the fitted dose curve.

assay: Primary qHTS for inhibitors of SARS-S pseudo-typed particle cell entry (AID 1479145); conditions: SARS-S pseudotyped particle cell entry, luciferase reporter; series mostly up to 57.1 µM; further: nearly all actives have a fitted effect of over 45% in size; further: potency means the concentration at half of the fitted maximal effect

Row | Structure (SMILES) | Potency
1 | COC(=O)N[C@H](C(=O)N1CC2(CC2)C[C@H]1c1ncc(-c2ccc3c(c2)C(F)(F)c2cc(-c4ccc5nc([C@@H]6[C@H]7CC[C@H](C7)N6C(=O)[C@@H](NC(=O)OC)C(C)C)[nH]c5c4)ccc2-3)[nH]1)C(C)C | inactive
2 | CC[C@@]1([C@@H]2O[C@@H]([C@H]3O[C@@](O)(CO)[C@H](C)C[C@@H]3C)C[C@@H]2C)CC[C@H]([C@]2(C)CCC3(C[C@H](O)[C@@H](C)[C@@H]([C@@H](C)[C@@H](OC)[C@H](C)C(=O)O)O3)O2)O1 (some centres not stated) | inactive
3 | CC1(COc2ccc(N3CCC(Oc4ccc(OC(F)(F)F)cc4)CC3)cc2)Cn2cc([N+](=O)[O-])nc2O1 (configuration not stated) | inactive
4 | CN(C)C/C=C/C(=O)Nc1cc2c(Nc3ccc(F)c(Cl)c3)ncnc2cc1OC1CCOC1 (configuration not stated) | 10 µM (active)
5 | C=C(NC(=O)C(=C)NC(=O)c1csc(C2=N[C@H]3c4csc(n4)[C@H]4NC(=O)c5csc(n5)[C@H]([C@@](C)(O)[C@@H](C)O)NC(=O)[C@H]5CSC(=N5)C(=CC)NC(=O)[C@H]([C@@H](C)O)NC(=O)c5csc(n5)[C@]3(CC2)NC(=O)[C@H](C)NC(=O)C(=C)NC(=O)[C@H](C)NC(=O)[C@H](C(C)CC)N[C@@H]2C=Cc3c([C@H](C)O)cc(nc3[C@H]2O)C(=O)O[C@@H]4C)n1)C(N)=O (some centres not stated) | inactive
6 | CC(C)OC(=O)CCC/C=C\C[C@@H]1[C@@H](/C=C/[C@@H](O)COc2cccc(C(F)(F)F)c2)[C@H](O)C[C@@H]1O | inactive
7 | CC[C@@]1(O)C(=O)OCc2c1cc1n(c2=O)Cc2c-1nc1cc(F)c(C)c3c1c2[C@@H](N)CC3 | inactive
8 | COC[C@H]1C[C@@H](c2ncc(-c3ccc4c(c3)COc3cc5c(ccc6[nH]c([C@@H]7CC[C@H](C)N7C(=O)[C@@H](NC(=O)OC)C(C)C)nc65)cc3-4)[nH]2)N(C(=O)[C@H](NC(=O)OC)c2ccccc2)C1 | inactive
9 | C=C1CC[C@H](O)CC1=C/C=C1\CCC[C@]2(C)[C@@H]([C@H](C)CCCC(C)(C)O)CC[C@@H]12 | inactive
10 | CN(C)CC/C=C1\c2ccccc2CSc2ccccc21 | 20 µM (active)

assay: Primary qHTS for Huh7 cytotoxicity: counterscreen for inhibitors of MERS-S pseudotyped particle cell entry (AID 1479147); conditions: cell viability read-out; series mostly up to 57.1 µM

Row | Structure (SMILES) | Potency
11 | C=C1C/C(=C\C=C2/CCC[C@]3(C)[C@@H]([C@H](C)/C=C/C(C)C(C)C)CC[C@@H]23)[C@@H](O)C[C@@H]1O (some centres not stated) | inactive
12 | Cc1c(OCC(F)(F)F)ccnc1C[S@@](=O)c1nc2ccccc2[nH]1 | inactive
13 | N#Cc1c(N2C[C@@H]3NCCO[C@H]3C2)c(F)cc2c(=O)c(C(=O)O)cn(C3CC3)c12 | inactive
14 | CCOc1ccc2c(c1)C(C)=CC(C)(C)N2 | inactive
15 | COc1ccc(C=CC(=O)O)cc1 | inactive
16 | Nc1nc(Cl)nc2c1ncn2C1CC(O)C(CO)O1 (configuration not stated) | inactive
17 | CC(C)(O)CNc1nc(Nc2ccnc(C(F)(F)F)c2)nc(-c2cccc(C(F)(F)F)n2)n1 | inactive
18 | CCC[C@H](NC(=O)[C@@H]1[C@H]2CCC[C@H]2CN1C(=O)[C@@H](NC(=O)[C@@H](NC(=O)c1cnccn1)C1CCCCC1)C(C)(C)C)C(=O)C(=O)NC1CC1 | inactive
19 | CC[C@H]1OC(=O)[C@H](C)[C@@H](O[C@H]2C[C@@](C)(OC)[C@@H](O)[C@H](C)O2)[C@H](C)[C@@H](O[C@@H]2O[C@H](C)C[C@H](N(C)C)[C@H]2O)[C@](C)(OC)C[C@@H](C)C(=O)[C@H](C)[C@@H](O)[C@]1(C)O | inactive
20 | CCN(CC)CCOC(=O)c1ccc(N)cc1Cl | inactive
21 | C=C1CC[C@H](O)CC1=C/C=C1\CCC[C@]2(C)[C@@H]([C@H](C)/C=C/[C@H](C)C(C)C)CC[C@@H]12 | inactive
22 | CNCC(=O)OCc1cccnc1N(C)C(=O)OC(C)[n+]1cnn(C[C@](O)(c2cc(F)ccc2F)[C@@H](C)c2nc(-c3ccc(C#N)cc3)cs2)c1 (some centres not stated) | inactive
23 | CCCCCCCCCC(=O)OC1(c2ccc(Cl)cc2)CCN(CCCC(=O)c2ccc(F)cc2)CC1 | inactive
24 | C=C1/C(=C\C=C2/CCC[C@]3(C)[C@@H]([C@H](C)CCCC(C)(C)O)CC[C@@H]23)C[C@@H](O)C[C@@H]1O | inactive
25 | CCOC(=O)Cc1ccc(-c2ccccc2)cc1 | inactive
26 | CC(C)c1nc(CN(C)C(=O)N[C@@H](CCN2CCOCC2)C(=O)N[C@H](CC[C@H](Cc2ccccc2)NC(=O)OCc2cncs2)Cc2ccccc2)cs1 | inactive
27 | CC[C@H]1OC(=O)[C@H](C)[C@@H](O[C@H]2C[C@@](C)(OC)[C@@H](O)[C@H](C)O2)[C@H](C)[C@@H](O[C@@H]2O[C@H](C)C[C@H](N(C)C)[C@H]2O)[C@](C)(O)C[C@@H](C)CN(C)[C@H](C)[C@@H](O)[C@]1(C)O | inactive
